# High-throughput results: PubChem BioAssay, several laboratories
# IEC-6 tox: counter-screen for KLF5 inhibitors: cytotoxicity in IEC-6 cells | IEC-6 cytotoxicity, luminescence viability | inhibition, % at 5 µM | 0.78% of 290,000 active | AID 1825; in the data active means inhibition above about 22%
# SKKanGAS inh: blocks kanamycin growth of S. pyogenes SKKanGAS strain; BacTiter-Glo, 6 h; inhibition, % at 7.5 µM; 1.3% of 300,000 active; AID 1662;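 active means mean replicate score, as percent of positive control median, at least 50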;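 further: strain carries kanamycin resistance gene driven by streptokinase promoter and grows in 40 µg/ml kanamycin; loss of luminescence reflects streptokinase promoter inhibition or plain growth inhibition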
# aSyn 5UTR inh: MLPCN primary screen, SNCA 5' untranslated region | alpha-synuclein 5'UTR reporter, inhibitor activity | inhibition, % (tested at 7.5 µM) | 0.82% of 300,000 active | AID 1813; in the data active means inhibition above about 60%;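 further: H4 neuroglioblastoma cells stably carrying SNCA 5'UTR luciferase fusion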
# CSC inhib: cancer stem cell inhibition | cancer stem cell-like cells viability, luminescence | 1.1% of 300,000 active | AID 2717 | inhibition, % at 7.5 µM; in the data active means inhibition above about 75%; tested in HMLE shEcad cells
# KLF5 inh: inhibitors of KLF5 expression; DLD-1 KLF5 promoter-luciferase reporter, luminescence; inhibition, % at 5 µM; 0.23% of 290,000 active;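 active means inhibition above a per-plate limit of that plate's mean compound inhibition plus 3 SD, cut at about 60% in these data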;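 further: higher means less KLF5 promoter-driven luciferase light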
# Numbers stand for hits; 0 = inactive; ? = inconclusive; - = no result given. Only some compounds are listed: those with a hit (about 3% of all), similar ones and a draw of the others.
SMILES,IEC-6 tox,SKKanGAS inh,aSyn 5UTR inh,CSC inhib,KLF5 inh
CCOc1ccc(C(=O)n2cc(C(=O)OC)c3ccccc32)cc1,0,0,0,0,0
COc1ccc(-c2nsc3c(N4CCCCC4)ncnc23)cc1,0,0,85.4,0,0
COc1ccc(O)c(C(=O)C2c3ccccc3C(=O)N2c2ccc(C)cc2)c1 (centres undefined),0,0,0,0,0
FC(F)(F)c1ccc(-c2noc(CN3CCCN(C4CCCCC4)CC3)n2)cc1,0,0,0,106,0
COc1ccc(CCNC(=O)Nc2cccs2)c(OC)c1,0,0,0,0,0
Cc1cc([N+](=O)[O-])nn1Cc1ccc(C(=O)N/N=C/c2ccc(O)cc2O)cc1,0,0,0,117,0
C=C(C)COc1ccc(-c2[nH]ncc2Oc2ccccc2OCC)c(O)c1,0,76.5,0,?,0
C=C(C)COc1ccc(-c2[nH]ncc2Oc2cccc(OC)c2)c(O)c1,0,75.7,0,0,0
O=C(Oc1c(-c2ccccc2)c(=O)n2c3c(cccc13)CC2)c1ccccc1,0,0,0,0,0
C/C(=N\NC(=O)Cc1ccc(Cl)cc1)c1ccc(F)cc1,0,0,0,0,0
O=c1cc(-c2ccccc2Cl)oc2c(NS(=O)(=O)c3cc(Cl)cc(Cl)c3O)ccc(O)c12,0,109.1,0,101.9,0
CC(C)CN(Cc1cc(=O)oc2cc3c(cc12)CCCC3)CC(C)C,0,54,0,0,0
O=C(Nc1ccccc1C(=O)Nc1nnc(C(F)(F)F)s1)c1ccccc1Cl,0,101,0,95,0
Cc1cc(-c2ccccc2)c2ccc(NC(=O)C(C)(C)C)nc2n1,0,0,0,0,0
CC(C)CN(C(=O)CSc1nnnn1-c1ccccc1)c1c(N)n(CC(C)C)c(=O)[nH]c1=O,0,0,0,0,0
Cc1cc(C)cc(Oc2nc3ccccn3c(=O)c2/C=C(\C#N)C(=O)NC2CCS(=O)(=O)C2)c1 (centres undefined),0,0,0,0,0
Cc1cccc(-c2cc3nc4c(c(NCc5ccco5)n3n2)CCCC4)c1,0,0,0,117,0
Oc1[nH]c2ccc(Br)cc2c1N=NC(=S)NCC1CCCO1 (centres undefined),0,80.5,0,0,0
CC(C)Cn1c(O)c(N=NC(=O)c2cccc(S(=O)(=O)N3CCCCC3)c2)c2ccccc21,0,53,0,91,0
O=C1CCCN1CCCN1CC(C(=O)N(CCO)Cc2ccccc2)CCC1=O (centres undefined),0,0,0,0,0
Cc1ccccc1CSCC(=O)Nc1ccccc1-c1ccccc1,0,0,0,0,0
Cn1c(=O)[nH]c(=O)c2c1nc(CN1CCN(c3cccc(Cl)c3)CC1)n2CCCc1ccccc1,0,0,0,0,0
CC(C)Nc1cc(C(C)(C)C)nc2c(-c3ccccc3)cnn12,0,89,-,0,0
O=C(CN1CCN(S(=O)(=O)c2ccccc2)CC1)Nc1ccc2c(c1)CCC2,0,0,0,0,0
O=C(Cn1c2c(c(-c3ccccc3Cl)cc1=O)CCC2)NCCCN1CCOCC1,0,0,0,0,0
SMILES,IEC-6 tox,SKKanGAS inh,aSyn 5UTR inh,CSC inhib,KLF5 inh
O=[N+]([O-])c1cc(Oc2cccnc2)cc([N+](=O)[O-])c1,0,0,0,-,0
CN(CC(=O)Nc1ccccc1Cl)C(=O)COC(=O)c1cnccn1,0,0,0,0,0
CSc1n[nH]c2nc3c(c(=O)n12)C1(CCCCC1)Cc1ccccc1-3,0,60,0,0,0
O=C(NNC(=O)c1cc(-c2ccccc2)nc2ccccc12)c1csc(N2CCOCC2)n1,-,0,0,0,-
CCCc1ccc(-c2cc(NC(=O)CSc3nnc(N)s3)n(-c3ccccc3)n2)cc1,0,0,0,85,0
Cc1cc2ncc(-c3ncc(C(F)(F)F)cc3Cl)cn2n1,0,0,65.4,0,0
Cc1ccsc1/C=N/Nc1cccc(C(=O)O)c1,0,-,105,0,0
COc1ccc2c(c1)[nH]c1c(=O)n(CCc3cnc[nH]3)cnc12,0,100,0,0,0
Cc1ccc2[nH]c(O)c(N=Nc3nc4ccccc4s3)c2c1,0,108,0,0,0
Brc1ccc(N=Nc2ccc3ccccc3n2)cc1,0,0,95,0,0
Cc1[nH]c2ccccc2c1CCN(Cc1cccnc1)C(=S)NC(C)(C)C,0,0,0,0,0
O=C(/C=C/Sc1ccccc1)c1ccccc1,0,0,0,0,0
COc1ccc(/C=c2\s/c(=C/C(=O)c3ccc(C)cc3)[nH]c2=O)cc1OC,0,62,0,0,0
O=C(NC(=O)c1ccccc1)Nc1cccc(S(=O)(=O)N2CCCCC2)c1,0,0,0,0,0
Cn1cc(C(=O)c2ccc(Cl)cc2Cl)cc1C(=O)N/N=C(\N)COc1cccc(C(F)(F)F)c1,0,59,0,0,0
COc1ccc(CNCCCC(=O)Nc2c(Cl)ccc(C)c2Cl)cc1OC,0,0,0,0,0
Cc1ccc(NC(=O)CCc2nnc3ccc(N4CCC5(CC4)OCCO5)nn23)cc1F,0,0,0,0,0
CC(=O)c1c(C)[nH]c(C(=O)Nc2nc(-c3ccc(Cl)cc3)cs2)c1C,0,0,0,0,0
CC[C@@H]1CC=C[C@H]2[C@H]1C(=O)N(Cc1ccccc1)[C@H]2c1ccoc1,-,0,0,86,-
COCCN(CC(=O)NC1CCCCC1)C(=O)/C=C/C(=O)c1ccc(OC)cc1O,0,0,78.8,-,0
CC(C)N1CCc2c(sc(NC(=O)CCS(=O)(=O)c3ccccc3)c2C#N)C1,0,?,0,0,0
O=C(N/N=C/c1ccc([N+](=O)[O-])cc1)c1ccc(NS(=O)(=O)c2cccs2)cc1,-,-,-,0,-
O=C(NNc1ccc(-c2csnn2)cc1)c1cc(Cl)cc(Cl)c1,0,0,0,87,0
COc1ccc(CC(=O)NNC(=O)c2cnccn2)cc1,0,0,0,0,0
Cc1ccc(S(=O)(=O)Nc2ccc(C(OC(=O)c3ccccc3[N+](=O)[O-])(C(F)(F)F)C(F)(F)F)cc2)cc1,0,0,0,107,0
SMILES,IEC-6 tox,SKKanGAS inh,aSyn 5UTR inh,CSC inhib,KLF5 inh
CS(=O)(=O)c1cccc(-c2nnc(NC(=O)c3ccc4ncsc4c3)o2)c1,-,0,0,0,-
COc1ccc2[nH]c3c(NCc4ccco4)ncnc3c2c1,0,0,0,0,0
Cc1ccc(-c2oc3ccccc3c(=O)c2O)cc1,0,0,0,0,0
O=C(CSCc1cccc(Cl)c1)Nc1ccccc1-c1ccccc1,0,0,0,75.4,0
Cc1ccc(-c2ccc([C@H]3[C@@H]4C=CCC[C@@]4(C)C(=O)N3Cc3ccccc3)c(F)c2)cc1,-,0,0,96.3,-
c1ccc(-c2nnc(-c3ccccn3)c(-c3ccccn3)n2)nc1,0,0,0,0,0
Cc1ccc(CNC(=O)C2CN(S(C)(=O)=O)c3cc(Cl)ccc3O2)cc1 (centres undefined),0,0,0,0,0
O=S(=O)(Nc1nc2ccccc2nc1Cl)c1ccc2ccccc2c1,0,51.4,0,0,0
